Assay results reported in PubChem BioAssay (EPA / NIEHS).
Results filed as inconclusive are left out. Calls of active or inactive are those of the source. Rule for the calls: active = hit-call score of the fitted dose curve at least 0.9, where 1 is the maximum; inconclusive = response in the unintended direction; inactive = score below 0.9.

Molecular target: Estrogen-related receptor gamma (Homo sapiens) (UniProt P62508)
Experiment: ATG_ERRg_TRANS: Attagene TRANS-FACTORIAL HepG2 Assay for human Estrogen-Related Receptor gamma (ERRg) (AID 2282977);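 note: hits increase reporter signal over DMSO so potencies reflect activators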
Conditions: HepG2 Attagene TRANS reporter, ERRg transactivation
How it was run: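 Readout: fluorescent reporter-mRNA fragments resolved by capillary electrophoresis after RT-PCR and HpaI cut. Cells: transiently transfected HepG2 carrying GAL4-UAS reporters driven by exogenous NR-Gal4 chimeras, dosed 24 h. Activity fitted upward relative to DMSO baseline.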

Sequence of Estrogen-related receptor gamma (Homo sapiens) (P62508 whole entry, looked up): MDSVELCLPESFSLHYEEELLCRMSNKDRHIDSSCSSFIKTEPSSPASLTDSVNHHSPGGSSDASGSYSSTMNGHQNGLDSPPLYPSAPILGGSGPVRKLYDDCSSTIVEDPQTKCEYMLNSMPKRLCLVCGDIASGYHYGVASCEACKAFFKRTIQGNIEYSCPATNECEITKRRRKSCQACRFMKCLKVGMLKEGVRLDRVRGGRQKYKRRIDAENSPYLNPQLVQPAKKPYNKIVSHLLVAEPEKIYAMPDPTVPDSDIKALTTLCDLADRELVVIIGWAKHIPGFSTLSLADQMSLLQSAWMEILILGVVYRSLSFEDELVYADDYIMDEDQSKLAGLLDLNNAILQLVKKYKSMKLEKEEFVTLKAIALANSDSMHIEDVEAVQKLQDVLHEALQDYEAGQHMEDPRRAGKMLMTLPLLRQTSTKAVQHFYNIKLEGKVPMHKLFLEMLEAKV

outcome, inactive:
CCCCCCCCCCCCCC(=O)O
CCn1c2ccccc2c2cc(N)ccc21
CCCCCOC(=O)CCC
O=C(Nc1ccccc1)c1cc([N+](=O)[O-])ccc1Cl
COc1cc(C(C)(C)C)c(O)c(C(C)(C)C)c1
OCCN1CCNCC1
C/C=C(\C)C(=O)OCc1ccccc1
N#Cc1nc(Cl)c(Cl)c(Cl)c1Cl
